# About 8,800 targets were measured; listed, in parts, are those with a hit and a random draw of the rest. About 0.5% of all pairs of compound and target were hits. Values without a mark were called inactive.
# Experiments:
# Assay in all cases: log2 fold change, soluble protein after heating vs DMSO (PISA); higher = thermal stabilisation; K562 lysate, 10 uM; active = over 0.2 and 3.5 SD of the protein, either way, in both replicates (recomputed)
# [1] = compound: CCCS(=O)(=O)Nc1ccc(F)c(C(=O)c2c[nH]c3ncc(-c4ccc(Cl)cc4)cc23)c1F [vemurafenib]
# How it was run: (§1)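 Thermal stability, expressed as log-two fold change relative to solvent controls, is given from duplicates. Crude K562 extract in PBS pH 7.4 with 1 mM MgCl2, at 1 mg/mL protein, was treated with 10 μM compound for 30 min and heated in aliquots for 3 min across 48°C-58°C. After pooling, adjustment to 0.5% NP-40 at 4°C and centrifugation at 21,000xg for 90 min, supernatant protein was measured by TMTpro 16plex LC-MS/MS with channel sums equalised.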
# [2] = compound: CCCS(=O)(=O)Nc1ccc(F)c(C(=O)c2c[nH]c3ncc(Cl)cc23)c1F
# How it was run: as §1
# [3] = compound: CCN(CCCOc1ccc2c(Nc3cc(CC(=O)Nc4cccc(F)c4)[nH]n3)ncnc2c1)CCOP(=O)(O)O [barasertib]
# How it was run: as §1
# [4] = compound: CC[C@@H]1C(=O)N(C)c2cnc(Nc3ccc(C(=O)NC4CCN(C)CC4)cc3OC)nc2N1C1CCCC1
# How it was run: as §1
# [5] = compound: CC[C@@H]1C(=O)N(C)c2cnc(Nc3ccc(C(=O)N[C@H]4CC[C@H](N5CCN(CC6CC6)CC5)CC4)cc3OC)nc2N1C(C)C [volasertib]
# How it was run: as §1
# [6] = compound: CCn1c(C(=O)N(C2CC2)C2CC2)cc2c3c(ncn3C)c(Nc3cc(C)n(C)n3)nc21
# How it was run: as §1
# [7] = compound: CCn1cc(-c2ccnc3[nH]c(-c4cccc(CN(C)C)c4)cc23)c(-c2ccc(NC(=O)N(C)C)cc2)n1
# How it was run: as §1
# [8] = compound: CN1CCC(CNc2ccc3ncc(-c4cccc(OC(F)(F)F)c4)n3n2)CC1
# How it was run: as §1
# [9] = compound: CN1CCN(CCOc2cc(OC3CCOCC3)c3c(Nc4c(Cl)ccc5c4OCO5)ncnc3c2)CC1 [saracatinib]
# How it was run: as §1
# [10] = compound: CN1CCN(c2nc(C3=C(c4c[nH]c5ccccc45)C(=O)NC3=O)c3ccccc3n2)CC1 [sotrastaurin]
# How it was run: as §1
# Sequence of UniProt Q9H4Z3 (Q9H4Z3 whole entry, looked up): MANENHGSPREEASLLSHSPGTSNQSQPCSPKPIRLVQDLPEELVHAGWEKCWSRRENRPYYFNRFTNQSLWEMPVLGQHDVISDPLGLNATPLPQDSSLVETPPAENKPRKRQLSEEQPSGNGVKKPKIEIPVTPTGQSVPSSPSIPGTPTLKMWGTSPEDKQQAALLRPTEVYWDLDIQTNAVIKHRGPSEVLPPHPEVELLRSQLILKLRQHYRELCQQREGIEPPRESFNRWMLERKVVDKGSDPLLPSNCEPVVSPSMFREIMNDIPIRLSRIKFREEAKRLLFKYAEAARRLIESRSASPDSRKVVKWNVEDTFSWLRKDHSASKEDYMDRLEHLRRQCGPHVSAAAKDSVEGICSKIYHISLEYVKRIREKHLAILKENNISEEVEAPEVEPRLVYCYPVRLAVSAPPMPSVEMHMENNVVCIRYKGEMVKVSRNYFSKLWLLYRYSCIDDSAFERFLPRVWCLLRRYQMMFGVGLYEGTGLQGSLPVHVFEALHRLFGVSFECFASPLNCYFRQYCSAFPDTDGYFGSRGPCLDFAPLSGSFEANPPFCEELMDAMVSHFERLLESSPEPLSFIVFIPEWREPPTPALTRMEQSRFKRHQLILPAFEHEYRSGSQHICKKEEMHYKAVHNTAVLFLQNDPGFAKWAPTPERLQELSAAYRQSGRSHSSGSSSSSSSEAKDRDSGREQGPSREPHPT
# Sequence of UniProt Q9Y606 (Q9Y606 whole entry, looked up): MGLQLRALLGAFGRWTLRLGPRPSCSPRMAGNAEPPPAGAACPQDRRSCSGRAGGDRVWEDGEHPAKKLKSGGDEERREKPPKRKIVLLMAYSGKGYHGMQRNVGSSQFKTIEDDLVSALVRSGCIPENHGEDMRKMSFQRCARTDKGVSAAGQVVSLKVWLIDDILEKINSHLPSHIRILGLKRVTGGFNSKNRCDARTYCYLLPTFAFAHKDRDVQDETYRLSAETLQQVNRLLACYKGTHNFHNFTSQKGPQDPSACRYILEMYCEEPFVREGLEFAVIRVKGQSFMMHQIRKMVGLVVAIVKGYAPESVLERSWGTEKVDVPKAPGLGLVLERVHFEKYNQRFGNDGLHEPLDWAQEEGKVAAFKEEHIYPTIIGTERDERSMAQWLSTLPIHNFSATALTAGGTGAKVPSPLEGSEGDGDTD
# Sequence of UniProt Q8NAV1 (Q8NAV1 whole entry, looked up): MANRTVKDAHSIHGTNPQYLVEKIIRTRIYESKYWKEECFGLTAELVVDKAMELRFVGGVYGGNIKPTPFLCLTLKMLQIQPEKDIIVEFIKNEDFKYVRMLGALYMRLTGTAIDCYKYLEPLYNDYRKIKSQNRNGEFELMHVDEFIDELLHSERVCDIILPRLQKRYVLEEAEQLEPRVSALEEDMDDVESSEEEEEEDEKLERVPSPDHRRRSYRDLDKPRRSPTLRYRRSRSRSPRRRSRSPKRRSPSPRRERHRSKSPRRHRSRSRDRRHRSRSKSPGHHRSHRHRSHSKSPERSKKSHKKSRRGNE
# Sequence of UniProt Q8TBX8 (Q8TBX8 whole entry, looked up): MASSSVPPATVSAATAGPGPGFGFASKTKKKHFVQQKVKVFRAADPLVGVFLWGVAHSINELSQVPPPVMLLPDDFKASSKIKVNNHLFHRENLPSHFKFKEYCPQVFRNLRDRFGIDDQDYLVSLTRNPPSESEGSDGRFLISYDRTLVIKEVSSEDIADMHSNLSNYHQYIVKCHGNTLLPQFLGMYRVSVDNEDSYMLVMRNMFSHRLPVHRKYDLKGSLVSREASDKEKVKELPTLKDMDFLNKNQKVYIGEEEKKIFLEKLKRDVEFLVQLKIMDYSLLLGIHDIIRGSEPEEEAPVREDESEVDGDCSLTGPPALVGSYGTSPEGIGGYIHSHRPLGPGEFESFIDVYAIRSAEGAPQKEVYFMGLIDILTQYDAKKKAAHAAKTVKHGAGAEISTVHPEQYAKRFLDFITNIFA
# Sequence of UniProt P48426 (P48426 whole entry, looked up): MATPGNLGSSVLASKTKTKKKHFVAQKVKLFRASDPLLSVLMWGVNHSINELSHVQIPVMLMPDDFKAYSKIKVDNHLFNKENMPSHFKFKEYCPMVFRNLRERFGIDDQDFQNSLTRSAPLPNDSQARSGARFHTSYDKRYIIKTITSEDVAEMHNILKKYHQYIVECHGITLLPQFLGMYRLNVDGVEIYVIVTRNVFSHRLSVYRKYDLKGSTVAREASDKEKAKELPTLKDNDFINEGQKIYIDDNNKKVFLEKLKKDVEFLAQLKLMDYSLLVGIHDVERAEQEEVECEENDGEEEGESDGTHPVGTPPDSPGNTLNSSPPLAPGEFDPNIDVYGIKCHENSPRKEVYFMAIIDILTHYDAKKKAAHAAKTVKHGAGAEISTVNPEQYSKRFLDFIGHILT
# Sequence of UniProt P06454 (P06454 whole entry, looked up): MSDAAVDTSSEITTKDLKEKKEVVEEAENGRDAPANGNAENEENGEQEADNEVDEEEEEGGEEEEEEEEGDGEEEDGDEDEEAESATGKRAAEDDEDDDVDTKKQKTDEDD
# Sequence of UniProt P46020 (P46020 whole entry, looked up): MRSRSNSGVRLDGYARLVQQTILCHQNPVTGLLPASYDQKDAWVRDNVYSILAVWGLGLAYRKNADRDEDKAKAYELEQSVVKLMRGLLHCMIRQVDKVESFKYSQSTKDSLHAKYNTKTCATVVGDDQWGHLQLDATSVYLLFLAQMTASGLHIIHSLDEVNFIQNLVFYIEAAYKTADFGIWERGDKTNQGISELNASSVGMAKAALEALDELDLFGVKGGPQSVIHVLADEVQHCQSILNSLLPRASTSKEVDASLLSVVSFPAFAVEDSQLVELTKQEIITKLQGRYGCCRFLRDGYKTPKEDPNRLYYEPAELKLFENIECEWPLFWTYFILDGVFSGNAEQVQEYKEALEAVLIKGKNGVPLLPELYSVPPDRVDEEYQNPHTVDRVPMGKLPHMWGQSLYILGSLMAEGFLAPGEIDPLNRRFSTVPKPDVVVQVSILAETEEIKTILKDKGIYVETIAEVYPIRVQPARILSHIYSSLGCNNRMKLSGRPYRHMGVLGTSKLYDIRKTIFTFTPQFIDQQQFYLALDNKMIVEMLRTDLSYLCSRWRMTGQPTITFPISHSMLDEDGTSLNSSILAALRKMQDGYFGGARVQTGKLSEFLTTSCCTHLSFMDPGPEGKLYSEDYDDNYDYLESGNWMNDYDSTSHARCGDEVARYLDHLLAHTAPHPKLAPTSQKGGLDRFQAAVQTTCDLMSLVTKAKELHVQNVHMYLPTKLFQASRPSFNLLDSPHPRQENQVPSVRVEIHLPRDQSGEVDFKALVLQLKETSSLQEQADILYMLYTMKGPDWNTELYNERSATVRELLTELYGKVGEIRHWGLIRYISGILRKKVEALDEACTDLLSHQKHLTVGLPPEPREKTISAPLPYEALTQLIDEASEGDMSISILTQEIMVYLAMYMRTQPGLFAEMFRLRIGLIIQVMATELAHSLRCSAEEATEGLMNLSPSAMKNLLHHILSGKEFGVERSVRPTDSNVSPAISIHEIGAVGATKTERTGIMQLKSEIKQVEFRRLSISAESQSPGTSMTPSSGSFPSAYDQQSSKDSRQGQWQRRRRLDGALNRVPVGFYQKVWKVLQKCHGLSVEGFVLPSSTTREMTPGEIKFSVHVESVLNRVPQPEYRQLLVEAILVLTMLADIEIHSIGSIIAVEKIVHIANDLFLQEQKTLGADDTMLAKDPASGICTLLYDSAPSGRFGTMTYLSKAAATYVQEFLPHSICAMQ
# Sequence of UniProt Q13356 (Q13356 whole entry, looked up): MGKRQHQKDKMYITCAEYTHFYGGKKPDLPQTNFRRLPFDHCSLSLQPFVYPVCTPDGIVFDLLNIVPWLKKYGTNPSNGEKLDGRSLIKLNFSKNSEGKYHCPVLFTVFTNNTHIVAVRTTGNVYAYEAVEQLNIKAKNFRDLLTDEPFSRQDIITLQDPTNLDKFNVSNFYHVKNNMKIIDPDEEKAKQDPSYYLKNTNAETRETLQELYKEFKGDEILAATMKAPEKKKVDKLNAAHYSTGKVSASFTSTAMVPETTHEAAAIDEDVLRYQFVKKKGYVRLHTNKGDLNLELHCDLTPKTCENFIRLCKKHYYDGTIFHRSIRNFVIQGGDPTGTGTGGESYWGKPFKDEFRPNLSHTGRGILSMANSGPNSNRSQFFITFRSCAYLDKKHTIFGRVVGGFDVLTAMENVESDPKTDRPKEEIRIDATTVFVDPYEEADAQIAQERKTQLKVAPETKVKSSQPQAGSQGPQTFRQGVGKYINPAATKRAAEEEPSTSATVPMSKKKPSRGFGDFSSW
# Sequence of UniProt O60825 (O60825 whole entry, looked up): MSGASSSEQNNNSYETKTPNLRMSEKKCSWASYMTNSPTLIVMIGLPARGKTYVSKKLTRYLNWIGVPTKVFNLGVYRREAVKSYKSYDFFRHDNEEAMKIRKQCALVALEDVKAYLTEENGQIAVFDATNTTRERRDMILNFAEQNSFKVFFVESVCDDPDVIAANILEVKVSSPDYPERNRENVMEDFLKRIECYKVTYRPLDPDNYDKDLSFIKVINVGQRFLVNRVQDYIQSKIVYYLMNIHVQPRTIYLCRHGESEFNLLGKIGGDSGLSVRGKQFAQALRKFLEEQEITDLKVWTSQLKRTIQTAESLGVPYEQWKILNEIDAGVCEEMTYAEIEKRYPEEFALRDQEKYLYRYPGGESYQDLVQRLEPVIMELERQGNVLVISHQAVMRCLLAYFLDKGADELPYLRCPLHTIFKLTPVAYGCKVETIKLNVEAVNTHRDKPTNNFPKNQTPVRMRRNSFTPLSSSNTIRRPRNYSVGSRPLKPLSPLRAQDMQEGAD
# Sequence of UniProt O43741 (O43741 whole entry, looked up): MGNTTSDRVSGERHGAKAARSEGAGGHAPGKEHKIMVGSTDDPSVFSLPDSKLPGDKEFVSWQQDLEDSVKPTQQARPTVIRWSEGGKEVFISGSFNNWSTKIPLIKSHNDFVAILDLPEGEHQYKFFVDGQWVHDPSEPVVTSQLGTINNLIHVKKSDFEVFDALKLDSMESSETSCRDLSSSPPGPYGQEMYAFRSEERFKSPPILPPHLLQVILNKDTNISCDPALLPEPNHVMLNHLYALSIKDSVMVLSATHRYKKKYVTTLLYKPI
Target,log2 fold change [1],log2 fold change [2],log2 fold change [3],log2 fold change [4],log2 fold change [5],log2 fold change [6],log2 fold change [7],log2 fold change [8],log2 fold change [9],log2 fold change [10]
POLD1 (UniProt P28340),0.01,0.053,-0.011,-0.021,-0.005,0.035,0.028,-0.043,0.01,0.015
POLR2B (UniProt P30876),0.021,-0.004,0.039,-0.049,-0.074,0.01,-0.029,0.017,0.016,0.024
PTGS1 isoform 6 (UniProt P23219),0.058,0.076,0.039,0.005,-0.022,-0.012,-0.279 (active),0.134,-0.033,0.065
PPIL2 (UniProt Q13356),0.012,0.015,0.035,-0.013,-0.06,0,-0.023,0.016,-0.032,0.024
PDE2A (UniProt O00408),0.374 (active),-0.015,-0.015,-0.215,0.041,-0.173,-0.135,0.023,-0.042,0.039
PRKCB isoform 2 (UniProt P05771),0.045,-0.024,-0.017,-0.01,-0.062,0.002,0.073,-0.077,-0.023,0.505 (active)
PI4KB (UniProt Q9UBF8),0.222 (active),0.011,-0.051,0.049,-0.026,-0.016,-0.038,0.134,-0.006,0.012
PUS3 (UniProt Q9BZE2),0.083,0.036,0.074,-0.058,-0.007,0.071,0.193,-0.195,0.018,0.052
PIP4K2B (UniProt P78356),0.016,0.012,-0.045,0.21 (active),0.092,0.038,0.048,0.065,-0.045,-0.009
PIP4K2C (UniProt Q8TBX8),0.039,-0.028,-0.045,0.463 (active),0.206,0.103,-0.114,0.225,-0.01,-0.019
PUS1 (UniProt Q9Y606),0.026,0.002,0.055,-0.086,-0.077,0.028,-0.058,-0.02,0.035,-0.027
PUM1 isoform 3 (UniProt Q14671),-0.07,0.013,0.068,0.031,-0.063,0.03,0.045,-0.084,0.039,0.016
PLEKHA5 isoform 6 (UniProt Q9HAU0),0.003,-0.003,0.043,-0.005,0.003,0.026,-0.117,-0.088,0.027,0.02
PTMA (UniProt P06454),0.022,-0.049,0.018,0.06,0.004,-0.031,0.569 (active),-0.337 (active),-0.061,0.04
PIP4K2A (UniProt P48426),0,-0.009,-0.051,0.31 (active),0.087,0.073,-0.035,0.155,0.036,0.02
PHACTR4 isoform 2 (UniProt Q8IZ21),0.011,0.011,-0.008,0.065,0.023,-0.003,0.836 (active),-0.178,0,0.013
POLA1 (UniProt P09884),0.002,0,0.042,0.021,-0.012,0.03,-0.009,-0.016,-0.003,0.004
PRKACA (UniProt P17612),-0.036,-0.016,0.006,0.095,-0.043,-0.081,-0.418,0.351,-0.075,0.216
PDS5A (UniProt Q29RF7),0.023,0.031,0.064,-0.057,-0.029,0.054,-0.12,-0.019,0.007,0.026
PPP3CA isoform 2 (UniProt Q08209),-0.008,-0.037,0.025,0.046,-0.005,0.032,0.115,-0.182,0,-0.005
PCIF1 (UniProt Q9H4Z3),0.03,-0.012,0.088,0.023,0.005,0.029,-0.223,0.011,-0.001,-0.036
PI4KA (UniProt P42356),0.005,0.014,0,0.007,-0.064,0.019,-0.069,0.164,0.016,0.056
PIK3R1 (UniProt P27986),0.011,-0.01,-0.005,0.172,0.016,0.023,-0.037,0.365 (active),0.025,0.056
PRKAB2 (UniProt O43741),0.022,0.104,-0.081,0,-0.05,-0.094,-0.85 (active),0.303,0.029,0.026
PFKFB2 (UniProt O60825),-0.011,0.011,0.008,0.004,-0.025,0.015,-0.021,-0.029,0.012,0.002
PHKA1 (UniProt P46020),-0.021,0.009,0.089,0.044,-0.074,0.074,-0.067,0.079,-0.009,-0.019
PRPF38A (UniProt Q8NAV1),-0.021,-0.011,-0.037,-0.029,-0.031,-0.055,-0.465 (active),0.046,0.004,0.191
PPM1H (UniProt Q9ULR3),0.066,-0.001,0,0.103,0.025,0,-0.079,0.041,-0.062,0.022
PITRM1 isoform 2 (UniProt Q5JRX3),-0.026,0.001,-0.01,-0.018,0.127,-0.008,0.07,-0.048,-0.021,0.007
PES1 (UniProt O00541),0.009,0.023,-0.019,-0.074,-0.04,0.017,-0.043,0.052,0.007,0.028

# From the supplement of paper PMC10849652
